Assay outcomes: PubChem, National Center for Advancing Translational Sciences (NCATS)
D2 ag-1 = activates the human D2 dopamine receptor; HEK293 T-REx D2 cells, calcium flux agonist mode; activation, % at 2 µM; hit rate 0.53% among 340,000; AID 485358;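 active means activation over 3 SD above normal in the single-dose calcium agonist read, cut at about 30% in these data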
Target sequence (P14416 whole entry, looked up): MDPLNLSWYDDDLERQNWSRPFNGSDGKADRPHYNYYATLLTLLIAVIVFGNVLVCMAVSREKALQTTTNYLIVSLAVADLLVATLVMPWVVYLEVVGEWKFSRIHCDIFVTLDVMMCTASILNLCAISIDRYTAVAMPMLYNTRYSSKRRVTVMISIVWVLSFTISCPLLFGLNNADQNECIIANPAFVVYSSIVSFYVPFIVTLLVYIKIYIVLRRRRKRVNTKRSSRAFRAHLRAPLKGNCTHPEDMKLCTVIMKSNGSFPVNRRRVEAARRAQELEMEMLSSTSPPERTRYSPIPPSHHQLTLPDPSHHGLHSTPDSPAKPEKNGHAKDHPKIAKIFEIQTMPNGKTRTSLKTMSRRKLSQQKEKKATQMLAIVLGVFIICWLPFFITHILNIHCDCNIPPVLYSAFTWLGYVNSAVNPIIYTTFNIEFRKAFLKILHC
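Agonism scored from kinetic calcium signal (1 read/sec, 180 s) following compound pin transfer, after a 10 s baseline. Cells: HEK293 Trex line expressing inducible D2 receptor coupled to calcium, dye-loaded after overnight culture at 30 C.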
D2 antagonist = antagonists of human D2 dopamine receptor | inhibition, % at 10 µM | AID 485344 | P14416 | HEK293 TREx D2 cells, calcium flux, dopamine EC80 | hit rate 2% among 340,000; in the data active means inhibition above about 30%; inactive means below that, where a call was filed
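Read-out: kinetic calcium fluorescence (1 cycle/s) in inducible HEK293 T-REx D2 cells after an EC80 dopamine addition that followed 180 s compound preincubation. Loss of the dopamine response indicates antagonism.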
D2 ag-2 = activates the human D2 dopamine receptor; P14416; DiscoveRx PathHunter D2 beta-arrestin, luminescence, 90 min; 100% = 57 uM dopamine signal; activation, % (concentration not given with the values); hit rate 0.084% among 360,000; AID 624465; in the data active means activation above about 40%; inconclusive means between about 15% and that limit
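Agonist mode: compounds alone added to overnight-plated D2 PathHunter cells for 90 min at 37 C, with 57 uM final dopamine (EC100) defining full response. Beta-arrestin recruitment detected by chemiluminescent reagent, read after 1 h at ambient temperature.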
D2 PAM-1 = potentiates the human D2 dopamine receptor allosterically | potentiation, % (concentration not given with the values) | hit rate 0.23% among 360,000 | P14416 | AID 624464 | DiscoveRx D2 beta-arrestin cells, luminescence, 90 min; 100% = 57 uM dopamine signal; in the data active means potentiation above about 50%; inconclusive means mostly about 30% to 49%
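D2 cells co-treated with compound plus 50 nM dopamine (EC20) for 90 min at 37 deg C to detect potentiation. Beta-arrestin recruitment was read as enzyme-fragment luminescence after 1 h at ambient temperature. Full response was set by 57 uM dopamine.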
D2 PAM-2 = D2 dopamine receptor (human) potentiation; AID 485347; P14416; potentiation, % at 10 µM; hit rate 0.34% among 340,000; HEK293 T-REx D2, calcium flux, EC20 dopamine potentiation;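 active means potentiation over 3 SD above the plate norm, cut at about 30% in these data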
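Using a no-wash calcium dye in inducible, force-coupled HEK293 Trex cells expressing D2, we tracked fluorescence each second for 180 s after compound, then for 180 s after EC20 dopamine to detect augmented signalling.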
Hits are given with their value. Shown are actives, neighbours in structure and some others; about 2.4% of the full set was active somewhere.

CCN(CC)C(=O)CN1CCN(c2ccccc2F)CC1 was read as D2 ag-1 inactive, D2 antagonist inactive, D2 ag-2 inactive, D2 PAM-1 inactive and D2 PAM-2 inactive.
`Cc1cc(NC(=O)CCC(=O)N(Cc2ccco2)C2(C(=O)NC3CCCC3)CCC(C)CC2)no1` (stereo unspecified) gave D2 ag-1 inactive, D2 antagonist inactive, D2 ag-2 inactive, D2 PAM-1 inactive and D2 PAM-2 inactive.
`CN(CCNC(=O)CCCOc1cc(=O)n(C)c2ccccc12)Cc1ccccc1` gave D2 ag-1 inactive, D2 antagonist 47, D2 ag-2 inactive and D2 PAM-1 inactive.
Screening CCOC(=O)C1CCCN(C(=O)Cn2ncc3c(C)n(Cc4ccccc4Cl)c(C)c3c2=O)C1 (stereo unspecified) returned D2 ag-1 inactive and D2 PAM-2 inactive.
Screening Cc1cc(C(=O)Cn2nc(C(=O)O)c3ccccc3c2=O)c(C)n1-c1ccc(OC(F)F)cc1 returned D2 ag-1 inactive, D2 antagonist inactive, D2 ag-2 inactive, D2 PAM-1 inactive and D2 PAM-2 36.5.
`COc1ccccc1NC(=O)N1CCCC1` gave D2 ag-1 inactive, D2 antagonist 33, D2 ag-2 inactive, D2 PAM-1 inactive and D2 PAM-2 inactive.
For O=C(c1cccs1)N1CCN(c2ccccc2)CC1 the results were D2 ag-1 inactive, D2 antagonist 31, D2 ag-2 inactive, D2 PAM-1 inactive and D2 PAM-2 inactive.
`CCOC(=O)N1CCN(C(=O)C2CCN(S(=O)(=O)c3c(C)cc(C)cc3C)CC2)CC1` gave D2 ag-2 inactive and D2 PAM-1 inactive.
Screening O=S1(=O)CCC(NC(=S)Nc2ccc3ccccc3c2)C1 (stereo unspecified) returned D2 ag-1 inactive, D2 antagonist inactive, D2 ag-2 inactive, D2 PAM-1 inactive and D2 PAM-2 inactive.
Screening COc1ccc(C(CNC(=O)c2cc(F)c(F)c(F)c2F)N2CCOCC2)cc1 (stereo unspecified) returned D2 ag-1 inactive, D2 antagonist 40, D2 ag-2 inactive, D2 PAM-1 inactive and D2 PAM-2 inactive.
CCN(C(=O)c1cc2c(s1)-c1ccccc1OC2)c1cccc(C(F)(F)F)c1 was read as D2 ag-1 inactive and D2 PAM-2 inactive.
COc1ccc(-n2cc(CNCCc3cscn3)c(-c3ccccc3Cl)n2)cc1 was read as D2 ag-1 inactive, D2 antagonist 47.6, D2 ag-2 inactive, D2 PAM-1 inactive and D2 PAM-2 inactive.
COc1ccc(-n2c(N)c(-c3nc4ccccc4n3C)sc2=S)cc1 was read as D2 ag-1 inactive, D2 antagonist 34, D2 ag-2 inactive, D2 PAM-1 inactive and D2 PAM-2 inactive.
Screening CSc1ccccc1C(=O)NCC1CCCO1 (stereo unspecified) returned D2 ag-1 inactive, D2 antagonist inactive, D2 ag-2 inactive, D2 PAM-1 inactive and D2 PAM-2 inactive.
N#Cc1cc2ccc(N3CCOCC3)cc2cc1C#N was read as D2 ag-1 inactive, D2 antagonist inactive, D2 ag-2 inactive, D2 PAM-1 69 and D2 PAM-2 inactive.
For Cc1cccc(-c2n[nH]nc2C2=CC(=O)CC(C)(C)C2)c1 the results were D2 ag-2 inactive.
`ONC(=Nc1ccc(Cl)cc1)c1ccc(Cl)cc1` gave D2 ag-1 inactive, D2 antagonist inactive, D2 ag-2 inactive, D2 PAM-1 inactive and D2 PAM-2 inactive.
For C/C=C(\C)CN1CCN(c2cc(C)ccc2C)CC1 the results were D2 ag-1 inactive, D2 antagonist inactive, D2 ag-2 inactive, D2 PAM-1 inactive and D2 PAM-2 inactive.
COc1cc(CNc2ccc(O)cc2)cc(Br)c1OCc1ccccc1F was read as D2 ag-1 inactive, D2 antagonist inactive, D2 ag-2 inconclusive, D2 PAM-1 77 and D2 PAM-2 inactive.
For CC(O)CNCCNCc1c(OCc2ccccc2)ccc2ccccc12 (stereo unspecified) the results were D2 ag-1 inactive, D2 antagonist inactive, D2 ag-2 inactive, D2 PAM-1 inactive and D2 PAM-2 32.
Cc1cc(C)n(-c2nc(C)c(C)c(=O)n2CC(=O)Nc2ccc(Cl)c(Cl)c2)n1 was read as D2 ag-1 inactive and D2 PAM-2 inactive.
`O=C(CSc1nnc(-c2ccc(Br)o2)n1Cc1ccccc1)c1ccccc1F` gave D2 ag-1 inactive, D2 antagonist inactive, D2 ag-2 inactive, D2 PAM-1 inactive and D2 PAM-2 71.
Screening O=C(NNc1nc2ccc(F)cc2s1)c1cccc(F)c1 returned D2 ag-1 inactive, D2 antagonist 41, D2 ag-2 inactive, D2 PAM-1 inactive and D2 PAM-2 inactive.
`CCN(CC)CCNC(=O)c1ccc(Sc2ccc(C)cc2)c(NC(C)=O)c1` gave D2 ag-1 inactive, D2 antagonist 54, D2 ag-2 inactive, D2 PAM-1 inactive and D2 PAM-2 inactive.
`CCOc1ccc(C2/C(=C(/O)c3ccc(Cl)cc3)C(=O)C(=O)N2CCCN(C)C)cc1OC` (stereo unspecified) gave D2 ag-1 inactive, D2 antagonist 45.2 and D2 PAM-2 inactive.
`Cc1cccc(N2CCN(CCCNC(=O)c3ccc(NC(=O)C4=CSCCO4)cc3)CC2C)c1` (stereo unspecified) gave D2 ag-1 inactive, D2 antagonist 36, D2 ag-2 inactive, D2 PAM-1 inactive and D2 PAM-2 inactive.
`O=C(CNS(=O)(=O)c1ccccc1)OCC(=O)c1cccc([N+](=O)[O-])c1` gave D2 ag-1 inactive, D2 antagonist inactive, D2 ag-2 inactive, D2 PAM-1 inactive and D2 PAM-2 inactive.
Screening CSc1cccc(NC(=O)/C=C/c2ccc(Cl)cc2)c1 returned D2 ag-1 inactive, D2 antagonist 70, D2 ag-2 inactive, D2 PAM-1 inactive and D2 PAM-2 inactive.
`O=C(/C=C/c1ccc(N2CCC(c3ccccc3)=N2)cc1)c1ccccc1` gave D2 ag-1 37, D2 antagonist 33, D2 ag-2 inactive, D2 PAM-1 inactive and D2 PAM-2 inactive.
`Cc1ccc(C)c(-c2nnc(NC(=O)Cc3ccc(F)cc3)o2)c1` gave D2 ag-1 inactive, D2 antagonist inactive, D2 ag-2 inactive, D2 PAM-1 inactive and D2 PAM-2 inactive.
For CC(=O)NCC1CCCN(Cc2cn(-c3ccccc3)nc2-c2ccc3c(c2)OCO3)C1 (stereo unspecified) the results were D2 ag-1 inactive, D2 antagonist inactive, D2 ag-2 inactive, D2 PAM-1 inactive and D2 PAM-2 inactive.
Screening O=C(CCCN=C1NS(=O)(=O)c2ccccc21)OCc1cc([N+](=O)[O-])cc2c1OCOC2 returned D2 ag-1 inactive, D2 antagonist inactive, D2 ag-2 inactive, D2 PAM-1 inactive and D2 PAM-2 inactive.
For CC(C)(CN1CCN(Cc2ccccc2)CC1)NS(=O)(=O)c1ccccc1 the results were D2 ag-1 inactive, D2 antagonist 40.7, D2 ag-2 inactive, D2 PAM-1 inactive and D2 PAM-2 inactive.
Fc1cccc(NCc2cccn2-c2nnc(N3CCOCC3)s2)c1 was read as D2 ag-1 inactive.
